# Data as given in PubChem BioAssay (NCI).
# The panel holds about 83,000 compounds, 20% with a hit somewhere; the sample as a whole holds those more often.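 Percent growth is the endpoint: 0 to 100 indicates growth inhibition (40 means 60% inhibition), 0 means no net growth, and negative values indicate cell death.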 Activity calls are given as the source filed them.
# Tested on: LOX IMVI melanoma
# Assay: NCI-60 one-dose screen, 48 h (100 = growth as untreated, 0 = no growth, -100 = all killed)
# Settings: 10 µM unless noted
# Method: Growth inhibition of the LOX IMVI human tumor cell line is measured as a screen for anti-cancer activity. Cells are grown in 96 well plates and exposed to the test compound for 48 hours. Compounds are tested at a single concentration, which is 10^-5 M for most compounds. The reported endpoint is percent growth (GI% or GIPRCNT), where numbers from 0 - 100% represent growth inhibition, and numbers from -100% - 0 represent cell death. For example, a value of 40 represents 60% growth inhibition. A value of 0 means no net growth occurred over the course of the experiment. A value of -40 indicates 40% of cells at the beginning of the experiment died by the end of the experiment. A value of -100 means all cells are dead at the end of the experiment.
# NCI-60 Human Tumor Cell Lines Screen was performed using the standard one-dose NCI protocol, which is described in more detail at https://dtp.cancer.gov/discovery_development/nci-60/default.htm.
# Compounds with GIPRCNT values below 10 were considered active. Activity score was based on GIPRCNT using the following formula: […]
# Score is 0 for GIPRCNT values of 100 or above, 50 for GIPRCNT values of 0, and 100 for GIPRCNT values of -100.
row,Compound,growth
1,O=C(/C(=C\c1ccc([N+](=O)[O-])cc1)S(=O)Cc1ccc(F)cc1)c1ccc(F)cc1 (stereo not given),-52.1% (active)
2,O=C(/C=C(/C=C/c1coc2ccccc12)OB(F)F)/C=C/c1coc2ccccc12,84.9% (inactive)
3,O=C1c2cccc3c(-c4ccc5c(c4)ncn5C4CCCCC4)ccc(c23)C(=O)N1CCO,87.4% (inactive)
4,CCOC(=O)c1cc(C(=O)c2ccc(OC)cc2)n2ccc(/C=C/c3cc[n+](CC(=O)c4ccc(OC)cc4)cc3)cc12,25.4% (inactive)
5,O=S(=O)(NCCCNc1nccc(-c2c(-c3cccc(O)c3)nc3occn23)n1)c1ccc(Cl)cc1,44.4% (inactive)
6,N#C/C(=C\c1c(-c2ccccc2)[nH]c2ccccc12)C(=O)c1ccc(Cl)cc1,44.4% (inactive)
7,Cn1cc(-c2nc(-c3c[nH]c4c(Cl)nccc34)cs2)c2cc(F)ccc21,109% (inactive)
8,CCOC(=O)Oc1c(OC)cc(C(=O)c2ccc(OC)c(O)c2OC)cc1OC,49.7% (inactive)
9,N#C/C(=C\c1ccc(Cl)cc1)n1nnc2cc(F)c(F)cc21,-63.5% (active)
10,Cc1ccc(-n2c3c(c(-c4ccccc4)c2-c2ccccc2)C2=NCCN2C=N3)cc1,93.6% (inactive)
11,COc1ccc(-c2[nH][nH]c(=O)c2-c2nc3ccccc3s2)cc1,99.9% (inactive)
12,C#CCNC(=O)[C@]1(C)CC[C@]2(C)CC[C@@H]3C(=CC[C@H]4[C@@]3(C)CC[C@H]3C(C)(C)C(=O)CC[C@]43C)[C@@H]2C1,96.2% (inactive)
13,Cc1cc2c(C(=O)NCC#N)cccc2n1-c1nc2c(c(NCc3ccccc3)n1)CCCC2,-85% (active)
14,CC(Oc1ccc(C(=O)O)cc1C(F)(F)F)c1ccc(Oc2ccccc2)cn1 (stereo not given),97% (inactive)
15,Cn1cc(-c2csc(-c3c[nH]c4ccccc34)n2)c2ccnc(Cl)c21,82.6% (inactive)
16,COc1cc2c(=O)n(CCN(C)C)c3c4cc5c(cc4ccc3c2cc1OC)OCO5,-58.3% (active)
17,CCSCC1CC(O)(c2ccccc2)CC(c2ccc(F)cc2)O1 (stereo not given),4.29% (active)
18,COC(=O)C(OC(C)=O)C(OC(C)=O)c1ccc(OC)c(OC)c1 (stereo not given),90% (inactive)
19,COc1cccc(-c2ccc3c(c2)NC(=O)/C3=C\c2ccc[nH]2)c1,50.5% (inactive)
20,O=C1Nc2cc(-c3ccc(NC(=O)C4CC4)cc3)ccc2/C1=C/c1ccc[nH]1,95.1% (inactive)

row,Compound,growth
1,CN(C)c1ccc(C2C(C#N)=C(/N=C/c3ccccc3)Oc3c2ccc2ccccc32)cc1 (stereo not given),54.6% (inactive)
2,Cc1ccc(-n2cc(-c3ccccc3)c3c2N=NN2CCN=C32)cc1,97.7% (inactive)
3,O=C(/C=C(O)/C=C/c1ccc(SC(F)(F)F)cc1)/C=C/c1ccc(SC(F)(F)F)cc1,72% (inactive)
4,N#C/C(=C\c1ccc(C(F)(F)F)cc1)c1cc2ccccc2[nH]1,99.7% (inactive)
5,COc1ccc(C(=O)C2C(C#N)C(C#N)C3C=Cc4ccccc4N32)cc1 (stereo not given),43.5% (inactive)
6,NS(=O)(=O)c1ccc(Cn2c(SCC(=O)N/N=C/c3ccccc3O)nc3ccccc3c2=O)cc1,16.1% (inactive)
7,COc1cc(-c2n/c(=C\c3c(O)[nH]c4ccc(Cl)cc34)cc3c2=Nc2ccccc2-3)ccc1F,0.0846% (active)
8,N#Cc1c(-c2ccccc2)nc2c(c(-c3ccccc3)nn2-c2ccccc2)c1-c1ccc(O)cc1,-48.3% (active)
9,COc1ccccc1NS(=O)(=O)c1cccc(C(=O)Nc2ccc(Br)cc2)c1,42.4% (inactive)
10,N#CC(C#N)=Cc1cc2ccccc2nc1Oc1ccc(C(F)(F)F)cc1,76.4% (inactive)
11,COc1cc(/C=C\C(=O)O)ccc1OCc1ccccc1,95.7% (inactive)
12,N#Cc1cc(-c2nc3ccccc3s2)c(=O)n(NS(=O)(=O)c2ccccc2)c1N,99.4% (inactive)
13,COc1cc2nc(-c3ccc(Cl)cc3)cc(OCCCN3CCC(O)CC3)c2cc1OC,-53.3% (active)
14,COc1cc2nc(-c3ccc(Cl)cc3)cc(OCCCN3CCCCC3)c2cc1OC,-45.2% (active)
15,COc1ccccc1/C(C)=N/NC(=O)CSc1nc2ccccc2c(=O)n1Cc1ccc(S(N)(=O)=O)cc1,89.9% (inactive)
16,O=C(CNCCN1CCOCC1)N1c2cccc3cccc(c23)N(C(=O)CNCCN2CCOCC2)C1c1cn(-c2ccccc2)nc1-c1cccc([N+](=O)[O-])c1,53.9% (inactive)
17,O=C(/C=C/c1ccc(Cl)cc1)c1ccc(NC(=O)N2CCN(c3cc4c(cc3F)c(=O)c(C(=O)O)cn4C3CC3)CC2)cc1,6.5% (active)
18,Cc1c(C(=O)NCCC(=O)NO)sc2ncnc(Nc3ccc(NC(=O)Nc4cccc(C(F)(F)F)c4)cc3)c12,94.5% (inactive)
19,O=C(Nc1ccccc1C(=O)N/N=C(\c1ccccc1)c1ccccn1)c1ccc(F)cc1,8.38% (active)
20,COc1ccc(C/C(C)=C(/c2ccc(OCCCN(C)C)cc2)c2ccc(OC(C)=O)cc2)cc1,47.8% (inactive)
